Records with an inconclusive call do not appear. Entries that show only a call come without a potency. Values without a mark were called inactive. Active and inactive are the calls of the source. Calls come from the whole dose curve; as a rule, active = well fitted curve in the direction sought with a large enough effect; inconclusive = small, poorly fitted or top-dose-only effect, or another doubt; inactive = no such curve, though single readings can be large; an effect the other way counts as inactive or inconclusive.
Legend:
[1] = biological target: Rap guanine nucleotide exchange factor 3 (Homo sapiens) (UniProt O95398); experiment: Confirmatory qHTS for agonist of cAMP-regulated guanine nucleotide exchange factor 3 (EPAC1) (AID 1645881);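 note: EPAC1 catalysed release of BODIPY-GDP from Rap1B seen as fluorescence loss; nearly all actives have a fitted effect of over 75% in size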
[2] = biological target: Rap guanine nucleotide exchange factor 4 (Homo sapiens) (UniProt Q8WZA2); experiment: Confirmatory qHTS for agonist of cAMP-regulated guanine nucleotide exchange factor 4 (EPAC2) (AID 1645884);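 note: nucleotide exchange releases bodipy-GDP from Rap1 and this lowers its fluorescence; nearly all actives have a fitted effect of over 65% in size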
[3] = biological target: Rap guanine nucleotide exchange factor 4 (Homo sapiens) (UniProt Q8WZA2); experiment: Confirmatory qHTS for antagonist of cAMP-regulated guanine nucleotide exchange factor 4 (EPAC2) (AID 1645885); note: nearly all actives have a fitted effect of over 25% in size; note: potency is the fitted concentration of half-maximal effect
[4] = biological target: Rap guanine nucleotide exchange factor 3 (Homo sapiens) (UniProt O95398); experiment: Counterscreen qHTS for antagonist of cAMP-regulated guanine nucleotide exchange factor 3 (EPAC1) (AID 1645888);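 note: fluorescence loss as bound BODIPY-GDP is released from Rap1B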
Method in brief: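 Rap1B–BODIPY-GDP (250 nM) with 50 uM GDP; compounds pin-transferred to 9.74 nM–152 uM final (activator) or from 7.32 nM upwards (inhibitor). Fluorescence Ex/Em 480/540 nm read at 5 and 30 min, then after adding cAMP or buffer, at room temperature.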

Chain of Rap guanine nucleotide exchange factor 3 (Homo sapiens) (O95398 whole entry, looked up): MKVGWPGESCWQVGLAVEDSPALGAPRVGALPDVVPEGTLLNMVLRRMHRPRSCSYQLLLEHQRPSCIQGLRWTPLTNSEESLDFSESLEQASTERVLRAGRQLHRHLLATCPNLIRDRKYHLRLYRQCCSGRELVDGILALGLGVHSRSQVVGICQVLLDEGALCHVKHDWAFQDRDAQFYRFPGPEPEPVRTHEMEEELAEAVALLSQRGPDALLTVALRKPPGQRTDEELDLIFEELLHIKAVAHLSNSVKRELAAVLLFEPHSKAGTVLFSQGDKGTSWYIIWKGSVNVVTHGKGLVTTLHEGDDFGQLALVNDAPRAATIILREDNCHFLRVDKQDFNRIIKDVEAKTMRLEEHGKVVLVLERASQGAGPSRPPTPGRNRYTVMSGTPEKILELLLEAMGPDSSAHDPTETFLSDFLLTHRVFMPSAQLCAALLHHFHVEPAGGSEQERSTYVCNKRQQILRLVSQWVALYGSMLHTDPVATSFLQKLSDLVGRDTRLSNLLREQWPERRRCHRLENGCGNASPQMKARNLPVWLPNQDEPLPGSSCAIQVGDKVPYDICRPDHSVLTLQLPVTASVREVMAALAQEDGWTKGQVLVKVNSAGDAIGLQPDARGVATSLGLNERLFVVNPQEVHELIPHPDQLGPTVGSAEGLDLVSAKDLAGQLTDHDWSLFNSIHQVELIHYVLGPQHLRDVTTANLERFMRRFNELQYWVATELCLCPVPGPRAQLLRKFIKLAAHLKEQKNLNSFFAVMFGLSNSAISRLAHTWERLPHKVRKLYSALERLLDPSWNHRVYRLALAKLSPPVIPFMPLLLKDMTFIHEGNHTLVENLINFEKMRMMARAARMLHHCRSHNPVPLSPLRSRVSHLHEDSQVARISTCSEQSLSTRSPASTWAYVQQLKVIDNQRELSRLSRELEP
Chain of Rap guanine nucleotide exchange factor 4 (Homo sapiens) (Q8WZA2 whole entry, looked up): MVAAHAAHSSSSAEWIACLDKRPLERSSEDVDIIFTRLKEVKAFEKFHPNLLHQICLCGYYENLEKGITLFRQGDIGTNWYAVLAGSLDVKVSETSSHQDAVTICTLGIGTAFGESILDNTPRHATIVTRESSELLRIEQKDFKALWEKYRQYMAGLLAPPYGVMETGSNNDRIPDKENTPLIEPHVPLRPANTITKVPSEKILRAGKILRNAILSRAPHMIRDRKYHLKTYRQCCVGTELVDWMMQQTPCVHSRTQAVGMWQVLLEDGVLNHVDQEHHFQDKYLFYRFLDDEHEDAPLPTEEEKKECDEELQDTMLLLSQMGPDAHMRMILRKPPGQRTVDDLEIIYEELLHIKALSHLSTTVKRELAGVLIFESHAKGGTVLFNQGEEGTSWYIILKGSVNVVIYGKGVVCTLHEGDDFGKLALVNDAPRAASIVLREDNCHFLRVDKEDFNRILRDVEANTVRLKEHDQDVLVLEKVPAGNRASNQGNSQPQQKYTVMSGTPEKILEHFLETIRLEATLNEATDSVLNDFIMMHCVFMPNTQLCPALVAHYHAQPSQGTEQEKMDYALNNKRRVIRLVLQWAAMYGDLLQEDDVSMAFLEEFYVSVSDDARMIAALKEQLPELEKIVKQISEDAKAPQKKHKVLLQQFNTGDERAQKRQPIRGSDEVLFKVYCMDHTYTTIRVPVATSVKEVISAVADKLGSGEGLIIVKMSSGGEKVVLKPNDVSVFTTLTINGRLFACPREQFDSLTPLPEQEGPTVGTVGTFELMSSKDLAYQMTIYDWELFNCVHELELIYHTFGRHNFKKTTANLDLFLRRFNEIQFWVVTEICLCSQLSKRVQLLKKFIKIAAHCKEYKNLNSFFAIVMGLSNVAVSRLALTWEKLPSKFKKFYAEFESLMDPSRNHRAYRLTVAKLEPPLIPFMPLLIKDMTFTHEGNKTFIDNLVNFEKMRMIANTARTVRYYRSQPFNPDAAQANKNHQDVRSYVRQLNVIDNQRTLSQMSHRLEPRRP

SMILES | Potency [1] | activation [2] | Potency [3] | activity change, negative = inhibition [4] | Potency [2] | Potency [4] | outcome [3]
OC(CSc1ccccc1)CN1CCN(c2cccc(Cl)c2)CC1 (stereo unspecified) | inactive | 5.38% [at 17.1 µM, percent relative to cAMP agonist control] | inactive | 12.2% [at 30.8 µM] |  |  | 
Cc1ccc(NC(=O)CN2C(=O)S/C(=C\c3cccn3-c3cccc(C(=O)O)c3)C2=O)cc1C | inactive | 3.81% [at 17.1 µM, percent relative to cAMP agonist control] | 0.019 µM (active) | -10.4% [at 30.8 µM] |  |  | 
Oc1ccc2ccccc2c1/C=N/c1nc2c(s1)CCCC2 | inactive |  | inactive |  | inactive | inactive | 
Cc1occc1-c1nnc(SCC(=O)c2cc3ccccc3oc2=O)o1 | inactive | -0.174% [at 17.1 µM, percent relative to cAMP agonist control] | inactive | -0.143% [at 30.8 µM] |  |  | 
CCOc1ccc(C(=O)N2CC(=O)Nc3ccc(C)cc3C2c2ccc(F)cc2)cc1OCC (stereo unspecified) | inactive |  |  |  | inactive | inactive | inactive [at 12.7 µM]
CCOc1cc(CNc2ccc(O)cc2)cc(Cl)c1OCc1ccccc1 | inactive |  | inactive |  | inactive | inactive | 
COc1ccc2c(c1)Cc1sc(NC(=O)c3ccccc3C)nc1-2 | inactive |  | inactive |  | inactive | inactive | 
O=C(CSc1ccc(-c2ccco2)nn1)c1cccc([N+](=O)[O-])c1 | inactive |  | inactive |  | inactive | inactive | 
COc1ccc(OC)c(NC(=O)C(C)Oc2ccc(Br)cc2)c1 (stereo unspecified) | inactive |  | inactive |  | inactive | inactive | 
COc1ccc(/C=C/C(=O)Oc2ccc(C)c(C)c2)cc1OC | inactive |  | inactive |  | inactive | inactive | 
Cc1cc(CSc2ccc(Cl)cc2)ccc1N | inactive |  | inactive |  | inactive | inactive | 
CC(c1nc2ccccc2n1Cc1ccccc1)n1c(-c2cnccn2)nc2ccccc21 (stereo unspecified) | inactive |  | inactive |  | inactive | inactive | 
O=C(CN1C(=O)/C(=C2/SC(=S)N(CCS(=O)(=O)O)C2=O)c2ccccc21)Nc1cccc(C(F)(F)F)c1 | inactive | 2.25% [at 17.1 µM, percent relative to cAMP agonist control] | inactive | -24.5% [at 30.8 µM] |  |  | 
CCCOc1ccc(/C=C2/C(=O)ON=C2C)cc1Cl | inactive |  | inactive |  | inactive | inactive | 
O=C(O)c1ccn2c(C(=O)c3ccc(Cl)cc3)c(-c3ccccc3)cc2c1 | inactive |  | inactive |  | inactive | inactive | 
COc1cc2c(cc1OC)C(c1ccc(Cl)cc1)N(c1ccc(C)c(F)c1)C(=O)C2 (stereo unspecified) | inactive |  |  |  | inactive | inactive | inactive [at 12.7 µM]
O=C(O)c1ccc(N/N=C/c2ccc(-c3ccccc3Cl)o2)cc1 | inactive | 7.2% [at 17.1 µM, percent relative to cAMP agonist control] | inactive | 1.4% [at 30.8 µM] |  |  | 
CCc1nc2c(OCc3ccc(C(=O)OC)cc3)cccn2c1N(C)C(=O)c1ccc(C)cc1 | inactive |  | inactive |  | inactive | inactive | 
COC(=O)[C@]12CCCCC=C1N(CCC1=CCCCC1)C(=O)[C@H](CC(=O)NCc1cccc(C(F)(F)F)c1)C2 | inactive | 0% [at 17.1 µM, percent relative to cAMP agonist control] | inactive | -9.47% [at 30.8 µM] |  |  | 
Cc1ccc(-c2nc3c(c(=O)[nH]c(=O)n3Cc3ccccc3)n2C)o1 | inactive |  | inactive |  | inactive | inactive | 
CCCn1cc(SCC(=O)NCc2ccc3c(c2)OCO3)c2ccccc21 | inactive | 0% [at 17.1 µM, percent relative to cAMP agonist control] | inactive | -3.41% [at 30.8 µM] |  |  | 
C=C(C)COc1ccc(-c2[nH]ncc2-c2ccccc2OC)c(O)c1 | inactive | 16.3% [at 17.1 µM, percent relative to cAMP agonist control] | inactive | 6.08% [at 30.8 µM] |  |  | 
Cc1cc(C)nc(NS(=O)(=O)c2ccc(NC(=O)CN3C(=O)S/C(=C\c4ccccc4)C3=O)cc2)n1 | inactive |  | inactive |  | inactive | inactive | 
Cc1cc(N2CCOCC2)ccc1/C=C1/SC(=O)NC1=O | inactive |  | inactive |  | inactive | inactive | 
O=C(NC1CCCCC1)C(c1ccc(-c2ccccc2)cc1)n1c(=O)c(-c2ccco2)nc2ccccc21 (stereo unspecified) | inactive |  | inactive |  | inactive | inactive | 
COc1ccc(Cl)cc1NC(=O)c1c(NCc2ccc(C)o2)sc2c1CCCCC2 | inactive |  | inactive |  | inactive | inactive | 
COc1ccc(Oc2cn[nH]c2-c2ccc(OC)cc2O)cc1 | inactive | 9.65% [at 17.1 µM, percent relative to cAMP agonist control] | inactive | -4.7% [at 30.8 µM] |  |  | 

SMILES | Potency [1] | activation [2] | Potency [3] | activity change, negative = inhibition [4] | Potency [2] | Potency [4] | outcome [3]
C[C@@]12C(=O)Nc3cc(F)ccc3C(=O)N1[C@H]1c3cc(Br)ccc3OC[C@@H]1[C@@H]2c1ccccc1 | inactive |  | inactive |  | inactive | inactive | 
O=C(CC(c1ccccc1)c1cc(Cl)ccc1O)N1CCCC1 (stereo unspecified) | inactive |  | inactive |  | inactive | inactive | 
COc1cccc(C(=O)Nc2cccc(C(=O)OCc3cc(=O)n4c(C)csc4n3)c2)c1 | inactive |  | inactive |  | inactive | inactive | 
N#CCC(=O)N/N=C/c1coc2ccccc2c1=O | inactive |  | inactive |  | inactive | inactive | 
Cc1ccc(C)c(Cn2c(C3CC(=O)N(c4ccccc4C)C3)nc3ccccc32)c1 (stereo unspecified) | inactive |  | inactive |  | inactive | inactive | 
CC(C)Cc1ccc(CN2C(C(C)C)C(=O)N(Cc3cn(CCC4OCCO4)nn3)CCS2(=O)=O)cc1 (stereo unspecified) | inactive | 4.64% [at 17.1 µM, percent relative to cAMP agonist control] | inactive | -13.5% [at 30.8 µM] |  |  | 
O=c1[nH]cc(N=Cc2cc(Cl)cc(Cl)c2O)c(=O)[nH]1 | inactive |  | inactive |  | inactive | inactive | 
Cc1nc(-c2ccc(Cl)cc2)sc1CCNC(=O)c1cccs1 | inactive |  | inactive |  | inactive | inactive | 
COc1ccc(OC)c(C(=O)c2coc3cc(Br)c(O)c(Br)c23)c1 | inactive |  | inactive |  | inactive | inactive | 
N=C1/C(=C\c2ccc(-c3cccc(Cl)c3)o2)C(=O)N=C2SC=C(c3ccccc3)N12 | inactive |  | inactive |  | inactive | inactive | 
Cc1ccc(-n2c(CCC(=O)O)ccc2-c2cccs2)cc1Cl | inactive |  |  |  | inactive | inactive | inactive [at 12.7 µM]
CC(C)CC(NS(=O)(=O)OCC(Cl)(Cl)Cl)c1ccccc1 (stereo unspecified) | inactive | 5.17% [at 17.1 µM, percent relative to cAMP agonist control] | inactive | -22.9% [at 30.8 µM] |  |  | 
Cc1noc(NS(=O)(=O)c2ccc(N/C=C\C(=O)c3cccc4ccccc34)cc2)c1C | inactive |  | inactive |  | inactive | inactive | 
CCc1nc2sc3ccccc3c(=O)c2c(=O)n1Cc1ccco1 | inactive |  | 75.7 µM (active) |  | inactive | inactive | 
O=C(NNC(=O)c1ccccc1F)c1cccc(-n2cccc2)c1 | inactive |  | inactive |  | inactive | inactive | 
O=C(COc1ccccc1-c1ccccc1)NCc1ccco1 | inactive |  |  |  | inactive | inactive | inactive [at 12.7 µM]
COc1cc(OC)cc(C(=O)Nc2ccc(NC(=O)c3ccco3)c(Cl)c2)c1 | inactive |  | inactive |  | inactive | inactive | 
O=C(Nc1ccc(S(=O)(=O)Nc2nccs2)cc1)c1cc(-c2ccccn2)nc2ccccc12 | inactive | 4.2% [at 17.1 µM, percent relative to cAMP agonist control] | inactive | -7.32% [at 30.8 µM] |  |  | 
COc1ccc(OC)c(CNC(=O)CCCc2cn(C)c3ccccc23)c1 | inactive |  | inactive |  | inactive | inactive | 
CC1=C(C(=O)Nc2ccccc2)C(c2ccc[nH]2)n2ncnc2N1 (stereo unspecified) | inactive |  | inactive |  | inactive | inactive | 
COc1ccc(C(=O)NC2(C(F)(F)F)NC(=O)N(CCCc3ccccc3)C2=O)c(OC)c1OC (stereo unspecified) | inactive | 12.9% [at 17.1 µM, percent relative to cAMP agonist control] | inactive | -10.8% [at 30.8 µM] |  |  | 
O=S1(=O)N=C(N(Cc2cccs2)c2ccc(O)cc2)c2ccccc21 | inactive |  | inactive |  | inactive | inactive | 
O=C(N/N=C/c1coc2ccc(Cl)cc2c1=O)c1cc(O)cc(O)c1 | inactive |  | inactive |  | inactive | inactive | 
Cc1ccc(CNc2nc(NCc3ccccc3)nc3ccsc23)c(C)c1 | inactive |  | inactive |  | inactive | inactive | 
O=C(N/N=C/c1ccc(Sc2ccccn2)o1)c1cc2ccccc2cc1O | inactive |  | inactive |  | inactive | inactive | 
COc1ccccc1C(C(=O)c1ccccc1)c1ccc(O)cc1 (stereo unspecified) | inactive | 3.15% [at 17.1 µM, percent relative to cAMP agonist control] | inactive | -22.7% [at 30.8 µM] |  |  | 
CCOC(=O)c1c(C)oc2nc(C)nc(N(C)Cc3ccccc3)c12 | inactive |  |  |  | inactive | inactive | inactive [at 12.7 µM]

— PubChem BioAssay (NCATS)
